Experimental findings from PubChem BioAssay are described below.

Assay [1] is described as follows: antimalarial activity against Dd2 strain (AID 2302;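 active = growth inhibition above 50% at the single 2 µM test dose, taken to imply half-maximal potency below 2 µM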;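 also: 0% = DMSO untreated growth and 100% = chloroquine plus artemisinin killed control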). Particulars: P. falciparum Dd2 in RBCs, LDH growth readout, 72 h; at 2 µM; active compounds read high.
Assay [2] is described as follows: human hepatoma cell viability loss – ATP luminescence, cytotoxicity control for P. falciparum antimalarial project, primary screen (AID 2303;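 active = inhibition above 50%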;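 also: 0% = DMSO wells and 100% = digitonin-killed cells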). As to conditions: HepG2 viability, 24-48 h, at 10 µM, active compounds read high.
Assay [3] addresses L-lactate dehydrogenase (Plasmodium falciparum (isolate CDC / Honduras)) (UniProt Q27743). Put plainly: PfLDH activity inhibition – cell lysate, 3D7 strain, counter-screen for P. falciparum growth inhibition project (AID 2304).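 Also: 0% = vehicle and 100% = reference inhibitor.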 Particulars: P. falciparum 3D7 crude extract, LDH APAD/NBT absorbance; at 2 µM; active compounds read high. (Counterscreens check selectivity or assay interference.)

Assay [4] in a line: inhibition of 3D7 malaria parasite growth – strain 3D7 (AID 2306).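 Also: 0% = DMSO wells and 100% = chloroquine plus artemisinin control wells.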 Particulars: P. falciparum 3D7 erythrocytic growth, LDH absorbance, 72 h; at 2 µM; active compounds read high.
Assay [5] concerns the target Calcium-dependent protein kinase 1 (Plasmodium falciparum (isolate 3D7)) (UniProt P62344). Briefly: PfCDPK1 kinase inhibitors, biochemical, TCAMS library (AID 1159585; cut-off not given, nearly all actives have IC50 up to about 0.98 µM;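 also: inhibitors leave more ATP so luminescence rises with inhibition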). As to conditions: recombinant PfCDPK1, Kinase-Glo ATP depletion luminescence. In general terms: Kinase-Glo measures the ATP left after a reaction by luminescence.
Assay [6] deals with Plasmodium falciparum protein kinase 6 (PK6, PF3D7_1337100) (UniProt Q8IDW1). Put plainly: PfPK6 kinase inhibitors, biochemical, TCAMS library (AID 1159586). As to conditions: recombinant PfPK6, Kinase-Glo ATP depletion luminescence.
Plasmodium falciparum protein kinase 6 (PK6, PF3D7_1337100), sequence (Q8IDW1 1-305): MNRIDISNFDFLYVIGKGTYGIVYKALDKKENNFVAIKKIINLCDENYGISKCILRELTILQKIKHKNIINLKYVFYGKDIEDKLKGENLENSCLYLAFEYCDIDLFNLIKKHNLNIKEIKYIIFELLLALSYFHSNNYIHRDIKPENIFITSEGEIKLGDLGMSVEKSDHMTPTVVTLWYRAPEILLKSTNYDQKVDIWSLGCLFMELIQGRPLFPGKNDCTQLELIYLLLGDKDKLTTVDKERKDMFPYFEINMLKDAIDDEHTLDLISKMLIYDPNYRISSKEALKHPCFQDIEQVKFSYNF
Assay [7] deals with Protein kinase 7 (PK7), Plasmodium falciparum 3D7 (PF3D7_0213400) (UniProt Q7YTF7). Put plainly: inhibition of Plasmodium PK7 catalytic activity – biochemical, TCAMS antimalarial set, Kinase-Glo luminescence (AID 1159587). As to conditions: recombinant PfPK7, Kinase-Glo ATP depletion luminescence.
Protein kinase 7 (PK7), Plasmodium falciparum 3D7 (PF3D7_0213400), sequence (Q7YTF7 1-343): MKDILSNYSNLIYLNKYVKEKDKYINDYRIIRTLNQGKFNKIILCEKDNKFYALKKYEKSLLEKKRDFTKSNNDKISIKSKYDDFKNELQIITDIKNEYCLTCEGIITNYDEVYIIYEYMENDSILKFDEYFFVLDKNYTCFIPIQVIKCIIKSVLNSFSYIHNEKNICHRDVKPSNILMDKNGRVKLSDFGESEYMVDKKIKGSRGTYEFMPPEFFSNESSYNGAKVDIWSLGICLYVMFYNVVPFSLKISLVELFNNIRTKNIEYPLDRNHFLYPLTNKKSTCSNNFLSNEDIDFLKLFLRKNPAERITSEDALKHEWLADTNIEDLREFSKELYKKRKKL
Assay [8] addresses Calcium-dependent protein kinase 4 (Plasmodium falciparum (isolate 3D7)) (UniProt Q8IBS5). Put plainly: PfCDPK4 kinase inhibitors, biochemical, TCAMS library (AID 1159588; cut-off not given, nearly all actives have IC50 up to about 0.91 µM). Particulars: recombinant PfCDPK4, Kinase-Glo ATP depletion luminescence.

Unmarked numbers belong to inactive results. For some of these results: Entries with a potency or affinity are not part of this list. Active and inactive are the calls of the source. Unless noted, no rule for the calls is given here.

In general, inhibition refers to the change of the read-out against control, counted positive when it falls.

Calcium-dependent protein kinase 4 (Plasmodium falciparum (isolate 3D7)), sequence (Q8IBS5 whole entry, looked up): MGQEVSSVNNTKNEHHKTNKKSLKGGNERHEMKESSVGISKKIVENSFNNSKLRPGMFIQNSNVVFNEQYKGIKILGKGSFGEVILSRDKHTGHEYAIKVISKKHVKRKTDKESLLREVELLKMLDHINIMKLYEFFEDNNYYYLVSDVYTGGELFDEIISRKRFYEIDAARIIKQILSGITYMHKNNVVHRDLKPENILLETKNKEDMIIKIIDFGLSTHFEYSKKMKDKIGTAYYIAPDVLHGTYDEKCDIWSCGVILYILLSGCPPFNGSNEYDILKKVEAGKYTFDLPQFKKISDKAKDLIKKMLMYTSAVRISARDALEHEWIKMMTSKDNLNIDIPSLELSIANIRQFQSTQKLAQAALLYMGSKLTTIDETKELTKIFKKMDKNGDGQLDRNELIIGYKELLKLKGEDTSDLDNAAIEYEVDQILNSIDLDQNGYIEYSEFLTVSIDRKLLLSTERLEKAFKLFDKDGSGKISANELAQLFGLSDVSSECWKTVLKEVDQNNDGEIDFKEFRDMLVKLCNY
L-lactate dehydrogenase (Plasmodium falciparum (isolate CDC / Honduras)), sequence (Q27743 whole entry, looked up): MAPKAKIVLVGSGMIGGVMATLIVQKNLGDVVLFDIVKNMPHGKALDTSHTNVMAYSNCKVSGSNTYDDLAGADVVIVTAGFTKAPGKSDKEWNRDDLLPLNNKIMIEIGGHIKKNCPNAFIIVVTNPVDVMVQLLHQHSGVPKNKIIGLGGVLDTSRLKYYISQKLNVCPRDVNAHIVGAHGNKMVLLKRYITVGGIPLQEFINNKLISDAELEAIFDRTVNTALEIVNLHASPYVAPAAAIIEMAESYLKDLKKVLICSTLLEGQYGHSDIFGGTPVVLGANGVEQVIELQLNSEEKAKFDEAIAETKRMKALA
Calcium-dependent protein kinase 1 (Plasmodium falciparum (isolate 3D7)), sequence (P62344 whole entry, looked up): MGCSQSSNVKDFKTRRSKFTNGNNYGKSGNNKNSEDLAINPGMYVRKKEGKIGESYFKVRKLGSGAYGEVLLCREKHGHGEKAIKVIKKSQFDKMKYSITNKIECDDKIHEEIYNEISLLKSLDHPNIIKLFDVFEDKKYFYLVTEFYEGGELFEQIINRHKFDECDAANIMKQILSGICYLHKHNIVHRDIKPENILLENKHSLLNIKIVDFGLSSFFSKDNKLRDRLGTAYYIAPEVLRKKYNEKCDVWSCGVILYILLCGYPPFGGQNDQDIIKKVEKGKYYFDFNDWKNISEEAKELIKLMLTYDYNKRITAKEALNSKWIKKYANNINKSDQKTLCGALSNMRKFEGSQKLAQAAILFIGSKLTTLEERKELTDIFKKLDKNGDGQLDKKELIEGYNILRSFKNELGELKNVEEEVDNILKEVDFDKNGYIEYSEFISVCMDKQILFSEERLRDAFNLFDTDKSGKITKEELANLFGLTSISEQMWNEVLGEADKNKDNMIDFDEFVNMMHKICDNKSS

For `COc1ccc2nc(C)cc(NN=Cc3ccncc3)c2c1`, the growth inhibition in assay [1] was 68% (active); in assay [4], 102% (active). Moreover, the values for the inhibition in assay [2] and in assay [3] were 6% and 1%, respectively. Further, the result in assay [5], in assay [6], in assay [7] and in assay [8] was inactive.

Consider `COc1cccc(-c2ccc3c(-c4cccc(S(C)(=O)=O)c4)cnc(N)c3c2)c1`, for which the growth inhibition in assay [1] was 21%; in assay [4], 96% (active). The inhibition in assay [2] is 45%; in assay [3] it was -6%. The outcome in assay [5], in assay [6], in assay [7] and in assay [8] was inactive.

Turning to `CC[C@H]1CN2CCc3c([nH]c4ccccc34)[C@@H]2C[C@@H]1CC1c2cc(OC)c(OC)cc2CCN1C` (stereo not given in full), the growth inhibition was 45% in assay [1] and 85% (active) in assay [4]. In addition, the figures for the inhibition in assay [2] and in assay [3] were 31% and 5%, respectively. Moreover, the result in assay [5], in assay [6], in assay [7] and in assay [8] was inactive.

Take `CC(=O)Nc1ccc(CN2CCN(C(c3ccc(F)cc3)c3ccc(F)cc3)CC2)cc1`: the growth inhibition was 79% (active) in assay [1] and 93% (active) in assay [4]. The inhibition in assay [2] is 4%; in assay [3] it was 0%. In addition, the result in assay [5], in assay [6], in assay [7] and in assay [8] was inactive.

For the compound `CC(Oc1ccc(NC(=O)c2cccs2)cc1)C(=O)c1ccc(Cl)cc1` (stereo not given), the growth inhibition was 83% (active) in assay [1] and 92% (active) in assay [4]. Also, the inhibition in assay [2] was -1%; in assay [3], 1%. Besides, the outcome in assay [5], in assay [6], in assay [7] and in assay [8] was inactive.

`CCCC(=O)NC(NC(=S)Nc1ccc([N+](=O)[O-])cc1)C(Cl)(Cl)Cl` (stereo not given): the values for the growth inhibition in assay [1] and in assay [4] were 14% and 93% (active), respectively. For the same compound, the inhibition in assay [2] was 10%; in assay [3] it was 4%. Besides, the outcome in assay [5], in assay [6], in assay [7] and in assay [8] was inactive.

For the compound `Cc1ncc(CN2CCC(C(=O)Nc3ccc(-c4nc5ccccc5o4)cc3)CC2)s1`, the growth inhibition in assay [1] is 92% (active); in assay [4], 82% (active). Besides, the values for the inhibition in assay [2] and in assay [3] were -14% and 1%, respectively. The result in assay [5], in assay [6], in assay [7] and in assay [8] was inactive.

`CCN(CC)CCN(Cc1ccc(-c2ccc(C(F)(F)F)cc2)cc1)C(=O)Cn1c(CCc2ccc(F)c(F)c2F)nc(=O)c2cccnc21`: the figures for the growth inhibition in assay [1] and in assay [4] were 20% and 89% (active), respectively. Further, the inhibition is 29% in assay [2] and -3% in assay [3]. The outcome in assay [5], in assay [6], in assay [7] and in assay [8] was inactive.

As to `Cc1nc2ccc3ccc(CNc4ccc5c(c4)CN([C@H](CCC(=O)O)C(=O)O)C5=O)cc3c2c(=O)[nH]1`, the values for the growth inhibition in assay [1] and in assay [4] were 90% (active) and 87% (active), respectively. Also, the inhibition in assay [2] is 38%; in assay [3] it was 2%. Also, the result in assay [5], in assay [6], in assay [7] and in assay [8] was inactive.

As to `O=C(/C=C/c1ccc(Cl)c(Cl)c1)NCCCCCN1CCC(CCNC(=O)/C=C/c2ccccc2F)CC1`, the growth inhibition is 1% in assay [1] and 94% (active) in assay [4]. The inhibition in assay [2] is 47%; in assay [3], -2%. For the same compound, the result in assay [5], in assay [6], in assay [7] and in assay [8] was inactive.

Regarding `O=c1cc(NCCCNC2CCc3c(Cl)cc(Cl)cc32)[nH]c2ccccc12` (stereo not given), the growth inhibition in assay [1] is 29%; in assay [4], 100% (active). In addition, the inhibition was 3% in assay [2] and 0% in assay [3]. Besides, the outcome in assay [5], in assay [6], in assay [7] and in assay [8] was inactive.

On to `COc1ccc2c(c1)CC(NCc1ccc(-c3ccc4nc[nH]c4c3)cc1)C2` (stereo not given), for which the growth inhibition is 71% (active) in assay [1] and 100% (active) in assay [4]. For the same compound, the inhibition was 30% in assay [2] and 1% in assay [3]. The result in assay [5], in assay [6], in assay [7] and in assay [8] was inactive.

For the compound `NC(=O)c1cccc(C(=O)Nc2cccc(-c3ccc(-c4nc5ccc(C(F)(F)F)cc5[nH]4)cc3)c2)c1`, the growth inhibition in assay [1] was 78% (active); in assay [4], 100% (active). Besides, the figures for the inhibition in assay [2] and in assay [3] were 83% (active) and -1%, respectively. For the same compound, the outcome in assay [5], in assay [6], in assay [7] and in assay [8] was inactive.

On to `CC1CCc2c(C(=O)Nc3c(F)cc(F)cc3Br)csc2C1` (stereo not given), for which the growth inhibition was 59% (active) in assay [1] and 96% (active) in assay [4]. Moreover, the inhibition in assay [2] was -1%; in assay [3] it was 3%. Moreover, the result in assay [5], in assay [6], in assay [7] and in assay [8] was inactive.

Turning to `COc1ccc(S(=O)(=O)N(CCCN2CCN(C)CC2)Cc2csc(-c3ccc(CNCc4ccccc4)cc3)n2)cc1`, the growth inhibition is 86% (active) in assay [1] and 88% (active) in assay [4]. The inhibition is 10% in assay [2] and 6% in assay [3]. For the same compound, the outcome in assay [5], in assay [6], in assay [7] and in assay [8] was inactive.

Take `O=C(Nc1ccc(-c2nc3ccccc3[nH]2)cc1)c1cnc(Cl)c(Cl)c1`: the figures for the growth inhibition in assay [1] and in assay [4] were 95% (active) and 102% (active), respectively. Further, the inhibition in assay [2] was 11%; in assay [3] it was 0%. The outcome in assay [5], in assay [6], in assay [7] and in assay [8] was inactive.

Take `Cc1cccc2[nH]c(-c3cccc(-c4cccc(NC(=O)CNc5ccc(C(N)=O)cc5)c4)c3)nc12`: the growth inhibition in assay [1] was 56% (active); in assay [4] it was 100% (active). The results for the inhibition in assay [2] and in assay [3] were 15% and 6%, respectively. The result in assay [5], in assay [6], in assay [7] and in assay [8] was inactive.

`COCCN1CCC(CN(C)CC(C)(C)c2nc(-c3ccc(Cl)c(O)c3)c(-c3ccncc3)[nH]2)CC1`: the growth inhibition was 10% in assay [1] and 94% (active) in assay [4]. Also, the inhibition in assay [2] is -8%; in assay [3], -2%. Also, the outcome in assay [5], in assay [6], in assay [7] and in assay [8] was inactive.

Consider `CN(C)c1ccc(CN2CCC(NC(=O)c3ccc(-c4ccccc4F)s3)CC2)cc1`, for which the growth inhibition in assay [1] is 27%; in assay [4], 86% (active). The figures for the inhibition in assay [2] and in assay [3] were 41% and -3%, respectively. In addition, the outcome in assay [5], in assay [6], in assay [7] and in assay [8] was inactive.

As to `Nc1nccc2ccc(-c3ccc(Oc4ccccc4)cc3)cc12`, the growth inhibition in assay [1] was 80% (active); in assay [4], 98% (active). In addition, the figures for the inhibition in assay [2] and in assay [3] were 36% and -3%, respectively. The result in assay [5], in assay [6], in assay [7] and in assay [8] was inactive.
